From PubChem
CHX counter: Cycloheximide Counterscreen for Small Molecule Inhibitors of Shiga Toxin. cell reporter, cycloheximide protein synthesis inhibition counterscreen. max response, %. actives 12% (n = 300,000). AID 2314, 2010; in the data active means max response mostly above about 13%, no sharp cut-off; inactive means mostly below about 14%; further: read at 38.3 µM for the half of the compounds with a filed dose
Pf growth 96h: Primary qHTS for delayed death inhibitors of the malarial parasite plastid, 96 hour incubation; P. falciparum luciferase reporter growth, 96 h; Potency, µM (highest dose often 28.7 µM), hits mostly inhibitors; actives 6.9% (n = 320,000); AID 504834, 2011
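Erythrocytes infected with luciferase-expressing P. falciparum were dispensed at 2% hematocrit and 0.05% parasitemia (final), then incubated with compounds 96 hours at 37 C in 5% CO2. Luminescence after detection reagent addition reported growth.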
Shiga toxin inh: A qHTS for Small Molecule Inhibitors of Shiga Toxin; actives 9.2% (n = 290,000); Vero cells, Shiga toxin protein synthesis inhibition reporter; inhibition, % at 38.7 µM; AID 2315, 2010; in the data active means inhibition mostly above about 28%, no sharp cut-off; inactive means mostly below about 43%
LmPK inh: qHTS Assay for Inhibitors of Leishmania Mexicana Pyruvate Kinase (LmPK); Potency, µM (titrated, usually from 57.5 µM), most hits filed as inhibitors; actives 0.37% (n = 290,000); Q27686; purified LmPK, Kinase-Glo ATP luminescence, 1 h; AID 1721, 2009
Target sequence (Q27686 whole entry, looked up): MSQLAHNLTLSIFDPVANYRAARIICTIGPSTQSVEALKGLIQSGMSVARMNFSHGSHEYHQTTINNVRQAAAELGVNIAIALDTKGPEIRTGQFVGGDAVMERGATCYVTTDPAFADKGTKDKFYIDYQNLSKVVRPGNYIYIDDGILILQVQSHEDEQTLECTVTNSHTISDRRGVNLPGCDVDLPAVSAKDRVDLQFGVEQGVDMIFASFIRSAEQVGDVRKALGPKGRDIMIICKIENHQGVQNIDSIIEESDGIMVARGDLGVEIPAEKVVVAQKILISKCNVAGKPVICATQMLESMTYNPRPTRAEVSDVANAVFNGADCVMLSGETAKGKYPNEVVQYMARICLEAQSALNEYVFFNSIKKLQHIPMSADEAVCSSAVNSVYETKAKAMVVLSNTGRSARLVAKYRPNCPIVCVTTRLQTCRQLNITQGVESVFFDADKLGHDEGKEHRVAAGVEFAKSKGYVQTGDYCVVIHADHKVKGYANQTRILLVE
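Purified LmPK (0.1 nM) converted ADP (0.1 mM) to ATP with PEP (0.5 mM) in imidazole buffer pH 7.2 with KCl and MgCl2, 1 h at room temperature. ATP was read by Kinase-Glo luminescence; data normalized to uninhibited and no-enzyme controls.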
Pf growth 48h: Primary qHTS for delayed death inhibitors of the malarial parasite plastid, 48 hour incubation. P. falciparum luciferase growth in erythrocytes, 48 h. Potency, µM (titrated, usually from 28.7 µM), most hits filed as inhibitors. actives 5.9% (n = 310,000)
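Parasite viability was followed by luminescence of a genomically integrated firefly luciferase. Cultures held 0.1% parasitemia at 2% hematocrit (final), incubated under 5% CO2 at 37 C.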
Hits are given with their value; n = inactive; u = inconclusive; x = no result shown; ! = not active in a repeat; [ ] = another dose, or the depositor's remark. Most compounds without a hit are left out; they make up all but 22% or so of the library. Unless noted, the call rests on the fitted dose curve; in most records, active means well fitted inhibition curve with a large enough effect; inconclusive means small, poorly fitted or top-dose-only effect, or another doubt; inactive means no such curve, though single readings can be large or run the other way.

SMILES	CHX counter	Pf growth 96h	Shiga toxin inh	LmPK inh	Pf growth 48h
Cc1c(NC(=O)c2cn3ccccc3n2)cccc1-n1cnnn1	15.2	n	n	n	n
O=C(CCc1ccccc1)Nc1cccc(NC(=O)CCc2ccccc2)c1	n	u	n	n	x
Cc1ccc(C(=O)Nc2nc(=O)n(C)s2)cc1	35.5	n	72.8	n	n
CCOC(=O)c1nc(-c2ccccc2)oc1N1CCOCC1	n	n	n	n	n
COc1ccc(CN2CCC(C(=O)Nc3ccc(Oc4ccccc4)nc3)CC2)cc1F	n	u	n	n	u
Cc1cccc(Nc2nc(N3CCOCC3)nc(N3CCOCC3)n2)c1	n	n	n	n	u
Fc1ccc(Nc2nc(N3CCOCC3)nc(N3CCOCC3)n2)cc1	n	13.1µM	n	n	n
O=C(Nc1ccc(-n2cnnn2)cc1)c1cn2ccccc2n1	22.2	n	n	n	n
COc1cccc(NC(=S)N(Cc2cccc(Br)c2)CC2CCC(C(=O)O)CC2)c1 (stereo not given)	n	n	n	n	n
CN1CCN(CCc2nc3cc(NC(=O)COc4ccc([N+](=O)[O-])cc4)ccc3n2C)CC1	n	u	n	n	u
COC(C)(C)CCCC(C)C/C=C/C(C)=C/C(=O)OC(C)C (stereo not given)	x	15.1µM!	x	x	u
Cc1cc2occ(CC(=O)N(C)CC(=O)Nc3ccccc3Cl)c2cc1C	x	n	x	x	n
O=C(Nc1nnc(C2CC2)s1)c1cc2ccccc2o1	x	n	x	x	n
Cc1c(Br)c(C(=O)NNC(=O)c2ccc(C(C)(C)C)cc2)nn1C	27.0	n	n	n	n
CCOc1ccc2nc(SCc3ccc(OC)cc3)sc2c1	20	u	n	n	n
CCCc1ccc2oc(C(=O)N(C)Cc3nccs3)c(C)c2c1	56.1	u	116.7	n	n
C=CCOC(=O)c1sc(NC(=O)c2ccco2)nc1C	27.9	n	127.9	n	n
CN(C)CCn1c2c(c(SCC(=O)N3CCc4ccccc43)nc1=O)CCCC2	x	u	x	x	n
CCOC(=O)c1sc(NC(=O)c2ccccc2OC)nc1C	23.9	n	69.0	n	n
CCOc1ccccc1-c1nnc2n1N=C(c1ccc(OC)c(OC)c1)CS2	n	x	n	x	x
O=c1c(C(c2ccc(O)cc2)c2c(O)nc3n(c2=O)CCCS3)c(O)nc2n1CCCS2	n	u	n	n	2.94µM
COc1ccc(Oc2nccc(-c3ccc(F)cc3)c2C#N)cc1	n	u	n	n	n
Cc1ccc(S(=O)(=O)NNC(=O)Nc2ccc(Cl)c(Cl)c2)cc1	n	n	n	n	n
O=C(Nc1cccc(-c2cn3ccccc3n2)c1)c1cnccn1	n	n	n	n	n
O=C(Cn1c(=O)oc2cc(S(=O)(=O)N3CCCC3)ccc21)N1CCN(c2ccccc2F)CC1	n	u	n	n	u
SMILES	CHX counter	Pf growth 96h	Shiga toxin inh	LmPK inh	Pf growth 48h
CSc1nnc(-c2ccncc2)n1/N=C/c1cn(-c2ccccc2)nc1-c1ccc(Cl)cc1	n	n	n	n	9.3µM
O=C(Nc1ccc([N+](=O)[O-])cc1)Nc1ccc([N+](=O)[O-])cc1	x	2.39µM	x	x	2.69µM
Cc1nn(C(C)(C)C)c(C)c1/C=N/OC(=O)Nc1ccc(Cl)c(Cl)c1	n	n	n	n	n
CCCCn1c(N)c(N(CCOC)C(=O)c2ccc3c(c2)OCCO3)c(=O)[nH]c1=O	x	n	x	x	n
Cc1nnc(NC(=O)c2cc3ccccc3o2)s1	25.0	n	67.3	n	n
O=c1c2ccccc2sn1-c1ccc(F)cc1	x	u	x	x	10µM
CCCC(=O)c1cn(CC(=O)OC)c2ccccc12	n	1µM	n	n	n
COc1cccc(NC(=S)NCc2ccccc2)c1	21.7	n	33.0	n	u
COC(=O)c1ccc(COc2ccc3c(C)c(C)c(=O)oc3c2C)o1	15	x	65	n	u
Cc1ccc(OCCN2C(=O)c3ccccc3C2=O)c([N+](=O)[O-])c1	63.5	n	106.5	n	n
O=C(Nc1ccc(Oc2ncnc3cc(Cl)ccc23)nc1)c1ccc(F)cc1	n	n	n	n	n
Nc1nc(Cl)cc(N2CCCC2)n1	n	7.38µM	n	n	n
Cc1ccc(-c2nc(CS(=O)CC(=O)NCc3ccco3)c(C)o2)cc1 (stereo not given)	n	n	n	n	n
Cc1cnc(C(=O)NNC(=O)c2ccc(Br)cc2)cn1	x	u	x	x	11.7µM
CN1CCN(c2ccc(F)cc2N)CC1	n	u	n	n	n
CC1CCCCC1NC(=O)Cn1c(=O)oc2cc(S(=O)(=O)N3CCCC3)ccc21 (stereo not given)	n	10µM	n	n	n
O=c1c2c3c(sc2nc(NCCO)n1Cc1ccco1)CCCCC3	14	n	n	n	n
Cc1c(C(=O)N2CCN(C3CCS(=O)(=O)C3)CC2)oc2ccc(Cl)cc12 (stereo not given)	x	n	x	x	u
CCC(Oc1ccccc1)C(=O)Nc1ccc(S(=O)(=O)Nc2cc(C)on2)cc1 (stereo not given)	n	n	n	n	n
Cc1ccc2c(C)c(C(=O)N3CCN(C4CCS(=O)(=O)C4)CC3)oc2c1C (stereo not given)	18.2	u	n	n	n
O=C(Nc1ccccc1)c1cn2ccccc2n1	n	n	n	15.8µM	n
O=C(N/N=C/c1ccc2c(c1)OCO2)c1ccc(NS(=O)(=O)c2cccs2)cc1	24.2	n	80.9	n	n
O=C(Nc1cnc2ccccn2c1=O)c1ccc(Cl)cc1	33.5	n	112.7	n	n
CNC(C)C#Cc1ccc2oc3cccc(OC)c3c(=O)c2c1 (stereo not given)	36	n	45	n	n
O=C(Nc1ccc(C(F)(F)F)cc1)OC1CN2CCC1CC2 (stereo not given)	32	u	55	n	u
CCOC(=O)c1c(C)[nH]c(C)c1C(=O)COC(=O)c1ccc(Cl)c(S(=O)(=O)NCc2ccccc2)c1	n	u	n	n	x
